Compounds with a hit are over-represented: about 15% of the library has one in this group of screens.
HCMV antiviral: human cytomegalovirus inhibition. activity change, negative = inhibition, % at 57.5 µM. 410,000 tested, 4.5% active. AID 1259415. HFF cells, HCMV-luciferase reporter, 72 h; active compounds read low; in the data active = activity change below about -60%; inconclusive = no clear call, values can overlap the other calls; inactive = above about -39%; note: % is set by controls: 0 for no effect and ±100 for the full control effect
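Compounds were evaluated in HFFs infected with an HCMV luciferase reporter virus (MOI 1 PFU/cell). Luciferase in lysates collected 72 h post infection served as the replication measure.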
SARS PLpro yeast-1: blocks SARS-CoV papain-like protease in a yeast assay; Potency, µM (series often up to 32.9 µM), for the others: at the highest dose activity, positive = growth rescue, hits mostly activators; S. cerevisiae expressing SARS-CoV PLpro, growth rescue; 330,000 tested, 0.19% active; AID 485353; calls by dose curve; note: potency is the fitted concentration of half-maximal effect; 0% is about no effect; nearly all actives have a fitted effect of over 55% in size
HCV inhibitor: inhibitors of hepatitis C virus infection | Huh7.5.1 HCVcc-Cre infection, luciferase reporter, 44 h | Potency, µM (titrated, usually from 41.8 µM), without a hit: at the top dose activity change, negative = inhibition, actives largely listed as inhibitors | 340,000 tested, 3.4% active | AID 651820; note: potency is the fitted concentration of half-maximal effect; % is set by controls: 0 for no effect and ±100 for the full control effect
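Infectious HCVcc-Cre (~0.5 moi) was added to cells just after compound, with cells seeded 4 h earlier at 1,000 per well. Luciferase activity after 44 h culture reported infection; substrate was incubated 15 min at room temperature before reading.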
Pf growth 48h: inhibits P. falciparum growth in the first generation, 48 h | P. falciparum luciferase growth in erythrocytes, 48 h | AID 504832 | 310,000 tested, 5.9% active | Potency, µM (titrated, usually from 28.7 µM), inactives show at the top dose activity change, negative = inhibition, usual class: inhibitors; note: potency is the fitted concentration of half-maximal effect; % is set by controls: 0 for no effect and ±100 for the full control effect
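Here the parasites carry a stable luciferase gene and grow inside erythrocytes in Albumax-based RPMI medium with compound for one erythrocytic cycle. Activity is scored as loss of luminescent signal.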
Sm TGR block: inhibitors of Schistosoma mansoni thioredoxin glutathione reductase | purified TGR, DTNB reduction, TNB absorbance 405 nm | Potency, µM (doses to about 114 µM), for the others: at the top dose activity change, negative = inhibition, most hits filed as inhibitors | 360,000 tested, 3% active | AID 485364; note: potency is the fitted concentration of half-maximal effect; % is set by controls: 0 for no effect and ±100 for the full control effect; nearly all actives have a fitted effect of over 60% in size
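First, TGR (20 nM dispensed) and NADPH were mixed with compound. Second, a 15 min room-temperature incubation followed. Third, further NADPH and then DTNB were added to start the reaction. Finally, TNB absorbance was monitored kinetically.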
Pf growth 96h: P. falciparum growth inhibition at 96 hours. P. falciparum luciferase reporter growth, 96 h. Potency, µM (doses to about 28.7 µM), for the others: at the top dose activity change, negative = inhibition, hits mostly inhibitors. 320,000 tested, 6.9% active. AID 504834; note: potency is the fitted concentration of half-maximal effect; % is set by controls: 0 for no effect and ±100 for the full control effect
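Readout is luminescence from an integrated firefly luciferase in P. falciparum. Red cells, 2% hematocrit and 0.05% parasitemia final, were cultured with compound through two parasite generations (96 hours) at 37 C, 5% CO2.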
SARS PLpro yeast-2: Inhibits SARS-CoV PLP in yeast, hit validation; shares compounds with SARS PLpro yeast-1; yeast expressing SARS-CoV PLpro, growth phenotype rescue; calls only; 1,000 tested, 19% active; AID 652038; call rule not given here
HCV inh confirm: confirmation of hepatitis C virus inhibitors. shares compounds with HCV inhibitor. HCVcc-Cre infectious virus cell assay, luciferase, inhibition. Potency, µM (highest dose often 41.8 µM), inactives show at the top dose activity, negative = inhibition, hits mostly inhibitors. 640 tested, 78% active; note: potency is the fitted concentration of half-maximal effect; nearly all actives have a fitted effect of over 80% in size
HCV host tox: host cell cytotoxicity counter-screen for HCV inhibitors; shares compounds with HCV inhibitor; HCV host cell line cytotoxicity counterscreen; Potency, µM (series often up to 41.8 µM), for inactives: at the top dose activity change, negative = cytotoxicity, hits mostly inhibitors; 640 tested, 22% active;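 note: potency is the fitted concentration of half-maximal effect; 44 h compound exposure; % is set by controls: 0 for no effect and ±100 for the full control effect; nearly all actives have a fitted effect of over 55% in size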
An asterisk follows results filed as active; i = inactive; ? = inconclusive; . = not tested or not shown; + = active, no number; [ ] = dose if it differs, or a comment. Unless noted, calls come from the whole dose curve; as a rule, active = well fitted curve in the direction sought with a large enough effect; inconclusive = small, poorly fitted or top-dose-only effect, or another doubt; inactive = no such curve, though single readings can be large; an effect the other way counts as inactive or inconclusive.

SMILES | HCMV antiviral | SARS PLpro yeast-1 | HCV inhibitor | Pf growth 48h | Sm TGR block | Pf growth 96h | SARS PLpro yeast-2 | others
COC(=O)[C@]12CCCCC=C1N(CCC1=CCCCC1)C(=O)[C@H](CC(=O)N1CCOCC1)C2 | 11 | . | . | . | . | . | .
NC(=S)Nc1cccc2cccnc12 | -79* | ? | 16% | 7% | 2% | ? | i
Cn1c2ccccc2n2c(=O)c(=O)n(CC(=O)c3ccc(Cl)cc3)nc12 | -27 | 11µM* | 31% | -5% | 0% | 21% | i
CC12CCC3C4CCC(=O)C(O)=C4CCC3C1CCC2OC(=O)CCC1CCCC1 (configuration not stated) | . | . | . | -8% | . | -22% | .
O=C(CCC1CCCCC1)NCCS(=O)(=O)N1CCN(c2ccc(F)cc2)CC1 | -28 | -5% | -24% | ? | 3% | ? | .
CCCCN1CC(COc2ccc(OC)cc2)OCCS1(=O)=O (configuration not stated) | -22 | . | . | . | . | . | .
Cn1cc(C(=O)NCc2ccccc2)c(=O)c2cc(S(=O)(=O)N3CCOCC3)ccc21 | 5 | . | . | . | -1% | . | .
C=CCNc1oc(-c2cccc(F)c2)nc1C#N | 2 | ? | . | . | . | . | .
NS(=O)(=O)c1cccc(NC(=O)CCSc2ccccc2Cl)c1 | 6 | ? | 11% | 79% | 0% | 110% | i
CC(C)CC(=O)NN(C)c1nc(-c2ccccc2)nnc1C(F)(F)F | -9 | ? | -8% | . | -12% | ? | i
Cc1cc(C)c2nc(NNC(=O)c3ccc(S(=O)(=O)N4CCc5ccccc5C4)cc3)sc2c1 | -97* | 5.6µM* | 4.5µM* | 2.3µM* | 4% | 3.7µM* | ? | HCV inh confirm=3.5µM*;HCV host tox=?
Cc1ccc(-c2cc(C(=O)NCc3cnn(C)c3C)c3cc(Br)ccc3n2)cc1 | 60 | ? | ? | 2% | -5% | ? | i
O=C(N/N=C/c1c(O)n(CCC2=CCCCC2)c(=O)[nH]c1=O)c1ccccc1 | 34 | 10µM* | 4% | 25% | -31% | ? | i
CCC(=O)N1CCc2cc(S(=O)(=O)NCCC(=O)Nc3cc(C)cc(C)c3)ccc21 | -21 | 7% | -6% | ? | 3% | 41% | .
Oc1ccc(CN2CCN(c3ccccc3)CC2)c2cccnc12 | . | 11µM* | 7.9µM* | 7.4µM* | 1.4µM* | -17% | i | HCV inh confirm=7µM*;HCV host tox=22µM*
Nc1nonc1C(=O)NCCNCc1ccccc1OCc1ccccc1F | 9 | 3% | -29% | -22% | ? | 6%[5.75 µM] | .
C/C(=N\NC(=O)C(C)n1nc(C)c([N+](=O)[O-])c1C)c1ccccc1O (configuration not stated) | -101* | ? | 2.5µM* | 9.3µM* | 3% | ? | i | HCV inh confirm=7.9µM*;HCV host tox=?
Cc1cc2oc(C(=O)Nc3ccc(S(=O)(=O)N4CCC(C)CC4)cc3)cc(=O)c2cc1C | 16 | . | . | . | 2% | . | .
O=C(Nc1ccc(OC(F)F)cc1)c1ccccn1 | 34 | -1% | ? | 16% | 0% | -27% | .
Cc1cc(C(=O)NNC(=O)c2ccc(S(=O)(=O)N(C)C)cc2)c(C)o1 | -5 | 2.5µM* | 0% | 11% | -5% | 16% | i
CCOc1ccc(NC(=O)CN(C)C(=O)c2c(C)nn(-c3ccc(F)cc3)c2Cl)cc1OCC | -16 | ? | ? | ? | 1% | -1% | i
O=C(CSc1nc2nn(-c3ccccc3)c(=O)c-2c2n1CCCCC2)c1ccc(O)c(O)c1 | . | 7.1µM* | ? | 9.3µM* | 1% | ? | i
O=C(COC(=O)CNC(=O)c1ccc(Cl)c([N+](=O)[O-])c1)NC(=O)CN1CCCC1=O | -19 | 1% | 14% | -27% | -18% | 28% | .
CCOC(=O)C1CCN(S(=O)(=O)c2ccc(Cl)s2)CC1 | -7 | 7% | 1% | 6% | -20% | ? | .
COc1ccc(-c2cn(CCC(=O)O)c(-c3ccc(Cl)nc3)n2)cc1 | 3 | ? | 18% | 15% | -15% | 53% | i
SMILES | HCMV antiviral | SARS PLpro yeast-1 | HCV inhibitor | Pf growth 48h | Sm TGR block | Pf growth 96h | SARS PLpro yeast-2 | others
COC(=O)c1sc2c(c1C)c(=O)n(-c1ccccc1)c(=O)n2CC(=O)Nc1cccc(C)c1 | -18 | . | . | . | -1% | . | .
Cc1ccc(S(=O)(=O)N2CCC(C(=O)OC(C)C(=O)NC3CCCCC3C)CC2)cc1C (configuration not stated) | 0 | ? | 2% | ? | 4% | ? | ?
CC(=O)NC(CC(=O)Nc1ccc(S(=O)(=O)NC2=NCCCCC2)cc1)c1ccccc1 (configuration not stated) | -14 | ? | ? | -11% | -7% | -22% | i
CSc1ncccc1C(=O)OCc1cccc([N+](=O)[O-])c1 | 30 | -3% | -15% | 15% | -3% | 18% | .
S=c1[nH]nc(-c2cc3c(s2)-c2ccccc2CC3)o1 | 166 | -22% | 9% | 36% | -1% | 34% | .
Cc1ccccc1NC(=O)Nc1nc(CN(C)C)cs1 | -9 | . | . | . | . | . | .
CCN(CC)c1ccc(/C=N/Nc2nc(C)cc(=O)[nH]2)c(O)c1 | -98* | 4.5µM* | 4µM* | 1.9µM* | 4% | 1.9µM* | i
N#Cc1nc(-c2ccc(F)cc2)oc1N1CCCC1 | ? | ? | 2% | 42% | -14% | 0.29µM* | i
COc1ccc(C2C(C#N)=C(N)OC3=C2C(=O)CC(C)(C)C3)cc1OC (configuration not stated) | ? | 2% | -2% | 0% | 2% | ? | .
CCOC(=O)c1c(NC(=O)COC(=O)c2ccc(Cl)nc2)sc(C)c1C | 5 | . | . | . | . | . | .
Cc1cccc2c1-c1sc(C(=O)NCc3ccc(Cl)cc3)cc1CO2 | -16 | . | . | . | 9% | . | .
O=C(N/N=C/c1cc([N+](=O)[O-])ccc1O)c1cc(-c2ccccc2)nc2ccccc12 | -100* | . | ? | 2.9µM* | -13% | -73% | +
CC(=O)Nc1ccc(S(=O)(=O)N(C)CC(=O)OCC(=O)NC(C)C23CC4CC(CC(C4)C2)C3)cc1 (configuration not stated) | -5 | ? | 14% | 7% | -3% | 40% | i

Screens from PubChem BioAssay.
